High-throughput results from PubChem.
A selection: hits, their analogues and other compounds. The true share with any hit is near 9.5%.
Tau fibril FP: inhibitors of human tau fibril formation; K18 P301L tau heparin fibrillization, Alexa594 FP, 6 h; actives 0.39% (n = 280,000); Potency, µM (titrated, usually from 57.7 µM), for the others: at the top dose activity, negative = inhibition, actives largely listed as inhibitors; P10636; further: nearly all actives have a fitted effect of over 55% in size
Target sequence (P10636 561-689 P618L limits assumed): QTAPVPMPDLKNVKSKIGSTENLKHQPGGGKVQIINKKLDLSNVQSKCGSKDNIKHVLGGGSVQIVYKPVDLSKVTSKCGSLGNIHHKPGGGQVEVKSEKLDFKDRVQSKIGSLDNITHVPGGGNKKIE
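Quantitative HTS format: compounds meet 15 uM recombinant K18 P301L tau and Alexa 594-tau tracer in 100 mM sodium acetate pH 7; 20 uM heparin triggers fibrillization at 37 C over 6 hr; FP gives the signal.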
Tau fluor cs: counter-screen for tau fibril formation inhibitors; tau K18 P301L Alexa594 fluorescence, heparin fibrillization; Potency, µM (top dose mostly 57.7 µM), without a hit: at the top dose activity change, negative = decrease; actives 0.93% (n = 280,000); further: nearly all actives have a fitted effect of over 55% in size
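Human K18 P301L tau (15 uM unlabeled plus 0.24 uM Alexa 594-labeled, final) in 100 mM sodium acetate pH 7 was mixed with compound and 20 uM heparin and incubated 6 hr at 37 C.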
Tau fibril ThT: inhibitors of human tau fibril formation, thioflavin T binding. Potency, µM (highest dose often 57.4 µM), inactives show top-dose activity, negative = inhibition, usual class: inhibitors. actives 2.1% (n = 270,000). P10636. recombinant tau K18 P301L (four-repeat tau fragment), heparin-induced fibrillization, ThT fluorescence; further: nearly all actives have a fitted effect of over 55% in size
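In this qHTS, human K18 P301L tau is incubated with compound and heparin for 6 hr at 37 C, and Thioflavin T fluorescence then reports fibril load.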
ALDH1A1 inh: inhibitors of human aldehyde dehydrogenase 1A1; P00352; Purified ALDH1A1, NADH fluorescence, propionaldehyde substrate; Potency, µM (titrated, usually from 75.3 µM), for inactives: top-dose activity, negative = inhibition, actives largely listed as inhibitors; actives 7.3% (n = 220,000); AID 1030; active means well fitted inhibition curve with a large enough effect, not every such curve was filed as active; inconclusive means small, poorly fitted or top-dose-only effect, or another doubt; inactive means no such curve, though single readings can be large or run the other way;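 further: plate controls were no enzyme wells and a reference inhibitor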
HPGD inh: blocks human HPGD enzyme activity; P15428; purified HPGD, NADH fluorescence kinetic, PGE2 substrate; Potency, µM, inactives show at the highest dose activity change, negative = inhibition, actives largely listed as inhibitors; actives 4.3% (n = 150,000); active means well fitted inhibition curve with a large enough effect, not every such curve was filed as active; inconclusive means small, poorly fitted or top-dose-only effect, or another doubt; inactive means no such curve, though single readings can be large or run the other way
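20 nM HPGD preincubated 15 min at room temperature with compound in 50 mM Tris-HCl pH 8, 0.01% Tween 20. Started with 1 mM NAD+ and 30 uM prostaglandin E2; NADH fluorescence (360/450 nm) read 5 times over 30-s intervals, last minus first.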
NPSR antagonist: neuropeptide S receptor (human) antagonism, cAMP | Potency, µM (top dose mostly 38.3 µM), for inactives: at the top dose activity change, negative = inhibition, hits mostly inhibitors | actives 1% (n = 220,000) | CHO-NPSR cells, cAMP TR-FRET, antagonist mode | Q6W5P4; further: nearly all actives have a fitted effect of over 50% in size
Target sequence (Q6W5P4 whole entry, looked up): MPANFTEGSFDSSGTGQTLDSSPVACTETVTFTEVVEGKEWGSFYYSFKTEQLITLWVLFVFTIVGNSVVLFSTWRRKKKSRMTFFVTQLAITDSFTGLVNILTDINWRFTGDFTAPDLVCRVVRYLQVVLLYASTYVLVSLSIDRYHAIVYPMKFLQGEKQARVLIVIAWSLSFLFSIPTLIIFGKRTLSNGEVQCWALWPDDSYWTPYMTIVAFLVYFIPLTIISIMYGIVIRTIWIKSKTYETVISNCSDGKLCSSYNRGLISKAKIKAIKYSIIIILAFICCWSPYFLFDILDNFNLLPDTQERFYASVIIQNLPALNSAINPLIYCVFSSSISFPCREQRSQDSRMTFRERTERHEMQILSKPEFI
The depositor's hits bear a star; ? = inconclusive; / = not tested or not shown; ! = a repeat was not active; [ ] = another dose, or the depositor's remark. Unless noted, the call rests on the fitted dose curve; in most records, active means well fitted curve in the direction sought with a large enough effect; inconclusive means small, poorly fitted or top-dose-only effect, or another doubt; inactive means no such curve, though single readings can be large; an effect the other way counts as inactive or inconclusive. Unless noted, on the % scale 0 is the no-effect control and ±100 the full control effect; potency means the concentration at half of the fitted maximal effect.

SMILES	Tau fibril FP	Tau fluor cs	Tau fibril ThT	ALDH1A1 inh	HPGD inh	NPSR antagonist
CC(=O)OC[C@@H]1O[C@H](C/C=N\O[C@@H](C)c2cc(-c3c(C)cc(C)cc3C)no2)C=C[C@@H]1OC(C)=O	2%[11.6 µM]	-8%[11.6 µM]	-6%[11.5 µM]	-4%[13.5 µM]	/	/
C/C(CCN1CCCc2nc(C)c(C)cc21)=N\OC[C@@H](C)[C@H](OCc1ccccc1)C(C)C	4%[11.6 µM]	-9%[11.6 µM]	-7%[11.5 µM]	-10%[13.5 µM]	/	/
Cc1ccc(S(=O)(=O)NCCCNC(=O)c2ccccc2)cc1	-4%	-3%	1%	13µM*	-12%	?
Cc1cccc(NS(=O)(=O)c2ccc3c(c2)[C@H]2C=CC[C@H]2[C@@H](c2ccc(F)cc2)N3)c1	-8%	5.6µM*[quencher]	?	/	/	/
CO[C@H]1COC(=O)[C@H](C)COC(=O)C/C=C\[C@@H](C)[C@H](OC)COC(=O)C/C=C\[C@@H]1C	0%[11.6 µM]	-2%[11.6 µM]	-2%[11.5 µM]	3%[13.5 µM]	/	/
COC(=O)c1c(CSc2ccc(C)c(C)c2)noc1C(=O)NCc1ccc(OC)cc1	5%	-26%	-14%	?	7.1µM*	?
CCC1=NN2C(=N)/C(=C\c3cccn3-c3ccc(OC)cc3)C(=O)N=C2S1	7%	-3%	?	?	/	-44%
CC(C)(C)c1ccc(S(=O)(=O)NCc2ccc(C(=O)N3CCCC3)cc2)cc1	2%	-5%	-2%	4µM*	?	-15%[46.1 µM]
CCOC(=O)c1cc(NC(=O)c2ccoc2C)cc(C(=O)OCC)c1	-15%	?	-11%	6.3µM*	-22%	?
Cc1ccc(-c2nn(CCC#N)cc2C=C(C#N)C#N)cc1	-9%	-8%	?	20µM*	-21%	-17%[46.1 µM]
CCC(NC(=O)CCl)c1ccc(C)cc1 (stereo unspecified)	-3%	0%	-3%	8.9µM*	/	12%
COCCCNC(=O)c1ccccc1SC	3%	2%	3%	2%	32µM*	-5%[46.1 µM]
CN(Cc1cccnc1)Cc1c(C(=O)N2CCc3ccccc3C2)nc2ccc(Cl)cn12	-2%	2%	-9%	?	/	35%
O=C(NCc1ccco1)c1ccc2c(c1)C(=O)N(C1CCCCC1)C2=O	-18%	-23%	2%	?	-4%	-26%[46.1 µM]
Cn1c(=O)c2c(nc(NN=C3CCCC3)n2C)n(C)c1=O	?	22µM*[quencher]	22µM*	/	/	-3%
O=C(/C=C/c1ccc([N+](=O)[O-])cc1)Nc1ncc([N+](=O)[O-])s1	10%	?	3.5µM*	?	/	-11%
COC1=C(Nc2ccc(O)cc2)C(=O)c2ccccc2C1=O	?	?	13µM*	18µM*	28µM*	-33%
CN(C)c1ncc([N+](=O)[O-])cc1C(F)(F)F	-3%	-13%	-15%	14µM*	/	-12%
CC1=NN(c2nc(-c3ccc(C)cc3)cs2)C(=O)C1N=Nc1ccc(C(N)=O)cc1 (stereo unspecified)	6%	?	2.8µM*	-15%	/	-24%
CC12CCC(=O)N1C(C(=O)OCC(=O)Nc1sccc1C#N)CS2 (stereo unspecified)	-4%	-19%	?	-15%	-9%	13%[7.67 µM]
S=c1[nH]nc(-c2ccccn2)n1/N=C/c1ccc(Br)s1	-7%	-14%	-14%	?	7.9µM*	-22%[46.1 µM]
CCc1ccc(OCC(=O)N/N=C(\C)c2ccc(-n3ccnc3)cc2)cc1	-8%	-8%	?	5%	/	-26%[46.1 µM]
CCC1CCCCN1C(=O)COc1ccccc1NC(C)=O (stereo unspecified)	3%	1%	-6%	3.5µM*	/	7%
COc1cc(OC)c(CNC2CCCCCC2)cc1Br	0%	-1%	2%	7.9µM*	/	-18%
O=C(CSCCN1C(=O)c2ccccc2C1=O)Nc1ccc2ccccc2c1	?	?	-5%	-14%	-13%	16%
SMILES	Tau fibril FP	Tau fluor cs	Tau fibril ThT	ALDH1A1 inh	HPGD inh	NPSR antagonist
COc1ccc(N=Cc2nc(-c3ccccc3)oc2OC(=O)c2ccccc2)cc1	?	-17%	?	?	22µM*	-29%
Cn1c(=S)[nH]c2c(c1=O)C(C)(C)Cc1ccccc1-2	-2%	-11%	-2%	8.9µM*	/	6.3µM*
COc1ccc(N2CCN(CCCNC(=O)c3cc(Nc4ccc(OC)cc4OC)nc4ccccc34)CC2)cc1	11%	16µM*[quencher]	18µM*	/	/	/
Cc1ccc(C(=O)OC(C(=O)Nc2ccc(Cl)cc2C(F)(F)F)c2ccccc2)cc1 (stereo unspecified)	-7%	-12%	-3%	-5%	-12%	-28%
Cc1c(C)n(CC(O)CN2C(=O)c3ccccc3S2(=O)=O)c2ccccc12 (stereo unspecified)	?	?	-20%	14µM*	20µM*	-14%[46.1 µM]
CN1CCN(c2nc3c(c(=O)n(C)c(=O)n3C)n2Cc2cccc3ccccc23)CC1	1%	-10%	-5%	11µM*	-8%	15%[46.1 µM]
CCOc1ccc(NC2=C(Cl)C(=O)N(Cc3ccccc3)C2=O)cc1	1%	-8%	-8%	13%	/	-28%[46.1 µM]
COc1ccc(-c2c3c([nH]c(=S)c2C#N)CCC3)cc1	-2%	-7%	?	14µM*	10µM*	1µM*
CCOc1ccc(-c2cc(C(=O)NCCCOC)c3c(-c4ccc(CC)cc4)[nH]nc3n2)cc1	-10%	0%	4%	/	/	/
CCC1CCCCN1C(=O)CSc1nc(-c2ccc(OC)cc2)cc(C(F)(F)F)n1 (stereo unspecified)	10%	-14%	?	/	/	/
COC(=O)C/C=C\[C@@H](C)[C@@H](/C=N\OCC[C@@H]1C=C[C@H](OC(C)=O)[C@H](COC(C)=O)O1)OC	-3%[11.6 µM]	-7%[11.6 µM]	-6%[11.5 µM]	-2%[13.5 µM]	/	/
O=C(Nc1cccnc1)c1ccc(N2CCCC2)c([N+](=O)[O-])c1	3%	-11%	?	7.9µM*	/	-16%
CCCCOc1ccc(C(=O)NCCc2sc3nc(-c4ccc(OC)cc4)nn3c2C)cc1	-18%	-24%	?	/	/	/
NC(=S)SCCC(=O)O	/	/	/	13%[13.5 µM]	-2%	/
Cn1c(/C=N/NC(=O)c2ccccc2)nc2ccccc21	-8%	1%	-11%	?	?	-14%[46.1 µM]
CC1CCCCN1C(=O)CSc1nc(C2CC2)nc2c1cnn2-c1ccccc1 (stereo unspecified)	-9%	-10%	-17%	11µM*	?	?
CC(C)C1=C[C@@]23CC[C@@H]4[C@](C)(CCC[C@@]4(C)C(=O)O)[C@@H]2C[C@@H]1[C@@H](C(=O)O)[C@@H]3C(=O)O	/	/	/	13%[13.5 µM]	-6%	/
Cc1cc(C)c(NS(=O)(=O)c2ccc(NC(=O)c3cccs3)cc2)c(C)c1	?	-26%	14%	3%	-12%	-26%
COc1cc(Nc2c3c(nc4ccccc24)CCCC3)cc(OC)c1OC	1%	-24%	?	-2%	/	-55%
COc1ccc(-c2c(C#N)c(SCC(N)=O)nc3c2CCCC3)cc1	3%	-11%	-6%	?	0%	-37%
CC(=O)Oc1cc2cccc(OC(C)=O)c(=O)c2c(OC(C)=O)c1OC(C)=O	16µM*	8.9µM*[quencher]	3.5µM*	4µM*	/	-4%
O=Cc1ccc(OC(=O)c2cccnc2)cc1	6%	7%	?	5µM*	/	22%
Cc1cccc(-n2c(C)nc3cc(C(=O)NC4CCCCCC4)ccc32)c1	-5%	-10%	-15%	/	/	/
